In PubChem BioAssay (NCATS) one finds outcome and Potency data, which are given here for 39 molecules.

Results filed as inconclusive are left out. A call without a number means that no potency is given here. Calls of active or inactive are those of the source. The call rests on the fitted dose curve; in most records, active means well fitted curve in the direction sought with a large enough effect; inconclusive means small, poorly fitted or top-dose-only effect, or another doubt; inactive means no such curve, though single readings can be large; an effect the other way counts as inactive or inconclusive.

A short description of experiment [1]: Vero cells viability qHTS for Zika virus inhibitors (AID 1347167). Particulars: cytotoxicity counter-screen (Zika); series mostly up to 45.9 µM. Summed up:
(§1)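 qHTS titration; 24-48 h compound exposure, 37 degrees C/5% CO2; DMEM, 4% FBS; CellTiter Glo ATP luminescence.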

Experiment [2] is described as follows: HepG2 cells viability qHTS for Zika virus inhibitors (AID 1347168). Particulars: Zika counter-screen; series mostly up to 45.9 µM. Summed up:
as §1
(In qHTS, concentration-response curves come from the screen itself.)

Experiment [3] can be described thus: Tertiary RLuc qRT-PCR qHTS assay for Zika virus inhibitors (AID 1347169). Further: top concentration of the series differs between compounds; nearly all actives have a fitted effect of over 55% in size. Particulars: infected Vero cells, reporter luminescence, 48-72 h; series mostly up to 45.9 µM. Summed up:
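Vero, 1,000 cells/well, o/n 37 C; cpd pinned in DMSO; ZIKV-RLuc Cambodian, MOI 1-2, 48-72 h 37 C; live-cell RLuc substrate, lum read at 1-1.5 h.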
For orientation: In qPCR the cycle at which signal appears reflects the starting amount.

The target in experiment [4] is Lysine-specific demethylase 5B (Homo sapiens) (UniProt Q9UGL1). Nature of the experiment: Optimization screen for KDM5B Histone Demethylases FDH coupled qHTS against the LOPAC library (AID 1347166). Particulars: KDM5B demethylation, FDH-coupled NADH fluorescence (FDH is formaldehyde dehydrogenase); series mostly up to 57.5 µM. Summed up: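 KDM5BDeltaAP (200nM final) in 50mM HEPES pH 7.5, 0.01% Tween-20 was preincubated with compound for 10 min at room temperature. A substrate mix of 12.5uM H3K4Me3, 25uM a-ketoglutarate, ascorbate, Fe2+, NAD+ and formaldehyde dehydrogenase was then added. NADH fluorescence (340/450 nm) was read initially and after 30 min.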
Lysine-specific demethylase 5B (Homo sapiens), sequence (Q9UGL1 whole entry, looked up): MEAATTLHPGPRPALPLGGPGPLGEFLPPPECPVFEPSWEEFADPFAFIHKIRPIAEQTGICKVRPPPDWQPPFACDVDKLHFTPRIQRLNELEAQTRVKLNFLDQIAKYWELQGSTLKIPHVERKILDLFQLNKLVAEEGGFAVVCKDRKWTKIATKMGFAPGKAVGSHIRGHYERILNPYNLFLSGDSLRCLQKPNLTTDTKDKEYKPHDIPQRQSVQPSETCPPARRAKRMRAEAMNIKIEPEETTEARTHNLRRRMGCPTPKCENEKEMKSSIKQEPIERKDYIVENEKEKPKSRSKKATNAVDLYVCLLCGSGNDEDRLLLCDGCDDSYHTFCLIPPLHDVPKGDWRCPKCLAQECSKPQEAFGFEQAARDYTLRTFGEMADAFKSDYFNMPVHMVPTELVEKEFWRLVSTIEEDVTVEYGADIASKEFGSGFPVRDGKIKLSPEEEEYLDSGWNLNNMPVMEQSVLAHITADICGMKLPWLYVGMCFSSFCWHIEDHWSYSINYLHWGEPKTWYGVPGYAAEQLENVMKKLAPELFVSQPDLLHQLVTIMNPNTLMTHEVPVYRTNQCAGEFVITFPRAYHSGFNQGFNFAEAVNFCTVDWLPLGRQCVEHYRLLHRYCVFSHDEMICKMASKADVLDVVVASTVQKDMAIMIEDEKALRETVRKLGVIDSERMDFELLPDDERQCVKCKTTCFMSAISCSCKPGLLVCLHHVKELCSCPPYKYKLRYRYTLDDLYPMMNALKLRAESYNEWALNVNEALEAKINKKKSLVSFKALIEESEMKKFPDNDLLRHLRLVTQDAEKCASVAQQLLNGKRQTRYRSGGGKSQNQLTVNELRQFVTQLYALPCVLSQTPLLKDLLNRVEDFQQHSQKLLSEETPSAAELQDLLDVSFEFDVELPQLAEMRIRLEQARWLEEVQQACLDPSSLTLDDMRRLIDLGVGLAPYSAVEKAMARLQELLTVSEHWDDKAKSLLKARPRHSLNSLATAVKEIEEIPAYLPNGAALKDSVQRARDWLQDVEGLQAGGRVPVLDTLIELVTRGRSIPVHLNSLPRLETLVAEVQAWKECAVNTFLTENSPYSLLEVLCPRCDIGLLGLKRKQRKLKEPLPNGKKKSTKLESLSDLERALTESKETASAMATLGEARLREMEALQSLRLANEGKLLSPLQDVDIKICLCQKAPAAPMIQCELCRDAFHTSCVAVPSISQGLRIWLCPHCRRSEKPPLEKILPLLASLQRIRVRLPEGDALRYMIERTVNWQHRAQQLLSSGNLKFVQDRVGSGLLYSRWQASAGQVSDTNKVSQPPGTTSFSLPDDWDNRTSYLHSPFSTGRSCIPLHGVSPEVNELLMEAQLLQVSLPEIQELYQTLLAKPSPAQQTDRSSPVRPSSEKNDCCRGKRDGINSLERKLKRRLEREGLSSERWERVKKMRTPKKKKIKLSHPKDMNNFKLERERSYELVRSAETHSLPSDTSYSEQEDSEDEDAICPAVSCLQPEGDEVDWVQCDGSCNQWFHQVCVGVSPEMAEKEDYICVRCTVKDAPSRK

Experiment [5] in a line: OV-KATE Cancer Cell Toxicity qHTS against the NCATS CANVASS Library (AID 1347345). Particulars: OV-KATE cells viability, CellTiter-Glo luminescence, 72 h; series mostly up to 76 µM. Summed up: (§2)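 ATP content after 72 h treatment, detected by CellTiter-Glo luminescence (15min room-temperature development), reflects cell viability. Wells contained 1000 cells and received compounds at 11 concentrations.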

Experiment [6] in a line: HPAF-II Cancer Cell Toxicity qHTS against the NCATS CANVASS Library (AID 1347346). Further: nearly all actives have a fitted effect of over 55% in size. Particulars: HPAF-II viability, CellTiter-Glo ATP luminescence, 72 h; series mostly up to 76 µM. Summed up:
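1000 HPAF-II cells/well; 4 h pre-incubation; 11-pnt compound titration; 72 h, 37 degrees C/5% CO2; CellTiter-Glo, 15 min RT; luminescence read.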

The nature of experiment [7]: UWB1.289 Cancer Cell Toxicity qHTS against the NCATS CANVASS Library (AID 1347347). Further: nearly all actives have a fitted effect of over 60% in size. Particulars: UWB1.289 viability, CellTiter-Glo luminescence, 72 h; series mostly up to 76 µM. Summed up: as §2
Experiment [8] in a line: OV-SAHO Cancer Cell Toxicity qHTS against the NCATS CANVASS Library (AID 1347348). Further: nearly all actives have a fitted effect of over 55% in size. Particulars: OV-SAHO viability, CellTiter-Glo luminescence, 72 h; series mostly up to 76 µM. Summed up: as §2
Experiment [9] is described as follows: Panc-1005 Cancer Cell Toxicity qHTS against the NCATS CANVASS Library (AID 1347349). Further: nearly all actives have a fitted effect of over 60% in size. Particulars: Panc-1005 viability, CellTiter-Glo luminescence, 72 h; series mostly up to 76 µM. Summed up: as §2
Experiment [10] can be described thus: SW1088 Cancer Cell Toxicity qHTS against the NCATS CANVASS Library (AID 1347350). Further: nearly all actives have a fitted effect of over 75% in size. As to conditions: SW1088 viability, CellTiter-Glo luminescence, 72 h; series mostly up to 76 µM. Summed up: as §2
Experiment [11] is described as follows: U-118MG Cancer Cell Toxicity qHTS against the NCATS CANVASS Library (AID 1347351). As to conditions: U-118MG viability, CellTiter-Glo luminescence, 72 h; series mostly up to 76 µM. Summed up:
as §2

Experiment [12] can be described thus: COV-362 Cancer Cell Toxicity qHTS against the NCATS CANVASS Library (AID 1347352). As to conditions: COV-362 viability, CellTiter-Glo luminescence, 72 h; series mostly up to 76 µM. Summed up:
(§3)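 1000 cells/well, 4 h pre-incubation 37 °C/5% CO2; 11-pnt titration; 72 h; CellTiter-Glo 15 min RT, luminescence.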

Experiment [13] in a line: A2780 Cisplatin Sensitive Ovarian Cancer Cell Toxicity qHTS against the NCATS CANVASS Library (AID 1347353). Further: nearly all actives have a fitted effect of over 60% in size. Particulars: A2780 ovarian cancer viability, ATPLite luminescence, 72 h; at 91.4 µM (top of the series) unless noted. Summed up:
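750 cells/well, 4 h settle; 11-pt cpd titration; 72 h, 37 °C, 5% CO2; ATPLite 10 min RT; luminescence read.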

Experiment [14] is described as follows: UWB1.289-WTBRCA1 Cancer Cell Toxicity qHTS against the NCATS CANVASS Library (AID 1347354). As to conditions: UWB1.289-WTBRCA1 viability, CellTiter-Glo luminescence, 72 h; series mostly up to 76 µM. Summed up:
as §3

Experiment [15] is described as follows: HEK-293 Cancer Cell Toxicity qHTS against the NCATS CANVASS Library (AID 1347355). Further: nearly all actives have a fitted effect of over 65% in size. Particulars: HEK-293 viability, CellTiter-Glo luminescence, 72 h; series mostly up to 91.4 µM. Summed up: as §3
Experiment [16] can be described thus: HPAF-II 24hr Apoptosis Induction qHTS against the NCATS CANVASS Library (AID 1347356). Particulars: HPAF-II caspase-3/7 Caspase-Glo luminescence; series mostly up to 91.4 µM. Summed up: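 500 HPAF-II cells/well; compounds in 11-pnt qHTS; 24 h, 37 C/5% CO2; Caspase-Glo 3/7 added, 15 min RT dark; luminescence read. Doxorubicin control.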
Experiment [17] is described as follows: HEK293 18hr Apoptosis Induction qHTS against the NCATS CANVASS Library (AID 1347357). As to conditions: HEK293 caspase-3/7 Caspase-Glo luminescence; series mostly up to 91.4 µM. Summed up:
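Cells seeded at 500/well in DMEM + 10% FBS. Compounds pinned, 11 concentrations. 18 h, 37 degrees C/5% CO2. Caspase-Glo 3/7 added, 15 min RT dark, luminescence read.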

Experiment [18] is described as follows: HPAF-II 12hr Apoptosis Induction qHTS against the NCATS CANVASS Library (AID 1347358). Particulars: HPAF-II caspase-3/7 Caspase-Glo luminescence; series mostly up to 91.4 µM. Summed up:
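Caspase-Glo 3/7 luminescence (DEVD substrate) reports caspase activity in HPAF-II cells after 12 h compound treatment at 37 degrees C. Compounds were tested in an 11-point series. Doxorubicin served as control.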

Experiment [19] can be described thus: HEK293 24hr Apoptosis Induction qHTS against the NCATS CANVASS Library (AID 1347359). As to conditions: HEK293 caspase-3/7 activation, Caspase-Glo luminescence; series mostly up to 91.4 µM. Summed up:
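HEK293 cells, 500 per well, exposed to an 11-point compound series for 24 hours at 37 degrees C. Caspase 3/7 activity read by Caspase-Glo luminescence (DEVD substrate) after 15 min at room temperature.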

Take `C[C@@]1(C(=O)O)CC[C@]2(C)CC[C@]3(C)C4=CC(=O)c5cc(O)c(O)cc5[C@]4(C)CC[C@@]3(C)[C@@H]2C1`: the molecule was called inactive in [1] and in experiment [2]. Besides, in experiment [3], the Potency entry is “inactive”.
For the molecule `CCCCCOc1cc2c(cc1-c1cc(/C=C/C(=O)O)ccc1O)C(C)(C)CCC2(C)C`, the call in experiment [1] and in experiment [2] was inactive.
As for `Oc1ccc2c3c1O[C@H]1c4[nH]c5ccccc5c4C[C@@]4(O)C(C2)N(CC2CC2)CCC314` (stereo not given in full), in experiment [4], the Potency entry is “inactive”.
With `C=CCN1CC[C@]23c4c5ccc(O)c4O[C@@H]2/C(=N/N=C2\CC[C@@]4(O)C6Cc7ccc(O)c8c7[C@@]4(CCN6CC=C)[C@@H]2O8)CC[C@@]3(O)C1C5`, the Potency result in experiment [4] is “inactive”.
Same read-out and setting: next, `COc1ccc2c(c1)c(CCN1CCOCC1)c(C)n2C(=O)c1cccc(Cl)c1Cl`: “inactive”; `CP(=O)(O)C1=CCNCC1`: “inactive”; `c1ccc2cc(CC3=NCCN3)ccc2c1`: “inactive”.
Consider `CC(C)(O)[C@@H]1C2OC(=O)[C@@H]1[C@]1(O)C[C@H]3O[C@]34C(=O)O[C@H]2[C@]14C` (tested in a mixture with another compound), for which the Potency result in experiment [4] was “inactive”.
For `C[C@@H]1O[C@@H](O[C@H]2C[C@@H](O)[C@]3(CO)[C@@H]4C(CC[C@]3(O)C2)[C@@]2(O)CC[C@H]([C@@H]3COC(=O)C3)[C@@]2(C)C[C@H]4O)[C@H](O)[C@H](O)[C@H]1O` (stereo not given in full), the Potency entry in [4] was “inactive”.
On to `CC(C)(C)c1o[nH]c(=O)c1CC(N)C(=O)O` (stereo not given), for which, in [4], the Potency entry was “inactive”.
`OC1CCCCC1N1CCC(c2ccccc2)CC1` (stereo not given): in experiment [4], the Potency entry was “inactive”.
For `C/C(O)=C(\C#N)C(=O)Nc1cc(Br)ccc1Br`, in experiment [4], the Potency result was “inactive”.
Turning to `CCS(=O)(=O)Nc1cccc(C(=C2CCCCC2)c2cnc[nH]2)c1`, the Potency result in experiment [4] is “inactive”.
As to `COc1cc(CC(C)N)c(OC)cc1I` (stereo not given), the Potency entry in experiment [4] was “inactive”.
For `CCCN1CC[C@@H]2c3cc(O)ccc3CC[C@@H]21`, the Potency result in experiment [4] is “inactive”.
As for `NC(CCCCCP(=O)(O)O)C(=O)O` (stereo not given), the Potency entry in [4] was “inactive”.
With `COc1ccc2c(c1)C13CCCCC1C(C2)N(C)CC3` (stereo not given), the Potency entry in experiment [4] was “inactive”.
`C=CCN1C[C@@H](C)N([C@H](c2ccc(C(=O)N(CC)CC)cc2)c2cccc(OC)c2)C[C@@H]1C`: the Potency result in [4] was “inactive”.
As to `CCNC(=O)[C@H]1O[C@@H](n2cnc3c(N)ncnc32)[C@H](O)[C@@H]1O`, the Potency result in experiment [4] is “inactive”.
Consider `CN1C2CCC1CC(OC(c1ccccc1)c1ccccc1N)C2` (stereo not given), for which, in experiment [4], the Potency entry is “inactive”.
For the molecule `NCCc1ccc(S(=O)(=O)F)cc1`, the Potency entry in [4] was “inactive”.
The same measure, in the same setting: next, `CC(C)[C@@]1(NC(=O)[C@@H]2C[C@@H]3c4cccc5[nH]cc(c45)C[C@H]3N(C)C2)O[C@@]2(O)[C@@H]3CCCN3C(=O)[C@H](Cc3ccccc3)N2C1=O`: “inactive”; `COC(=O)N1CCN(C(=O)Cc2ccc(Cl)c(Cl)c2)C(CN2CCCC2)C1` (stereo not given): “inactive”; `CCCn1c(C)c(C(=O)c2ccc3ccccc3c2)c2ccccc21`: “inactive”.
In the case of `O=[N+]([O-])c1ccc2nc(N3CCNCC3)ccc2c1`, the Potency entry in experiment [4] is “inactive”.
Same read-out and setting: for `C[N+]1(C)C2CCC1CC(OC(=O)c1c[nH]c3ccccc13)C2` (stereo not given) the value was “inactive”.
For `C=CCN1CCC23c4c5ccc(O)c4O[C@H]2C(=O)CC[C@@]3(O)C1C5` (stereo not given in full), the Potency entry in experiment [4] was “inactive”.
In the case of `CC(=O)NBr`, in experiment [4], the Potency entry is “inactive”.
As to `COc1ccc2[nH]c3c(c2c1)CCNC3`, the Potency entry in experiment [4] was “inactive”.
As for `CC(N)c1cccc(Cl)c1Cl` (stereo not given), the Potency result in experiment [4] was “inactive”.
Regarding `CCCC[N+]1(C)C2CC(OC(=O)[C@H](CO)c3ccccc3)CC1C1OC12` (stereo not given in full), in experiment [4], the Potency entry was “inactive”.
The same measure, in the same setting: for `CCOC(=O)c1ncn2c1[C@@H]1CCCN1C(=O)c1cc(OC)ccc1-2` the value was “inactive”.
On to `CC(C)NP(=O)(NC(C)C)OP(=O)(NC(C)C)NC(C)C`, for which the Potency result in [4] is “inactive”.
Consider `CCCN(CCC)[C@@H]1CCc2cccc(O)c2C1`, for which the Potency result in experiment [4] was “inactive”.
As to `Cc1o[nH]c(=O)c1CC(N)C(=O)O` (stereo not given), the Potency result in experiment [4] is “inactive”.
Take `CC(N)Cc1c[nH]c2ccc(O)cc12` (stereo not given): in experiment [4], the Potency result is “inactive”.
Take `CCCCCCC(C)(C)c1ccc([C@@H]2C[C@H](O)CC[C@H]2CCCO)c(O)c1`: the Potency entry in experiment [4] is “inactive”.
For `O=C1C[C@@H]2OCC=C3CN4CC[C@]56c7ccccc7N1[C@H]5[C@H]2[C@H]3C[C@H]46`, the call in [5], in experiment [6], in [7], in [8], in experiment [9] and in [10] was inactive. Besides, the outcome in experiment [11], in experiment [12], in [13], in [14], in [15] and in [16] was inactive. For the same molecule, the molecule was called inactive in [17], in experiment [18] and in experiment [19].
Turning to `COc1ccc2[nH]cc(CCN)c2c1`, the outcome in [5], in experiment [6], in experiment [7], in experiment [8], in experiment [9] and in experiment [10] was inactive. In addition, the outcome in [11], in experiment [12], in [14], in experiment [15], in experiment [16] and in [17] was inactive. Besides, the outcome in [18] and in experiment [19] was inactive. In [13], the outcome is “inactive [at 46.1 µM]”.
